Over roughly 33,000 sequences, “e-score” has its median near -0.053; the highest 2% begin near 0.38. The full list was thinned out, with the highest values kept by preference.

The target of the test is T1, SIX1 homeodomain (reference allele) (human, UniProt Q15475 108-198).
T1 sequence: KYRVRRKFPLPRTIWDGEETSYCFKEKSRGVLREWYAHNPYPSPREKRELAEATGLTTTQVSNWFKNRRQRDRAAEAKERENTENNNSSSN
The experiment in a line: universal protein binding microarray; Universal all-10-mer PBM (8x60K, AMADID 030236), 300 nM GST-tagged protein, Alexa Fluor 488 anti-GST; buffer, salt, pH and temperature not stated (as in Berger); high values mean tight binding. To be noted: protein: ivt; tags: N-terminal GST; dsDNA, one strand shown. The method, boiled down: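 Homeodomains carrying a GST tag were produced by in vitro transcription/translation, then quantified by anti-GST western blot against a recombinant GST standard curve. Duplicate applications at 300 nM final concentration were made to universal 'all 10-mer' protein binding microarrays in 8×60K format. The Universal PBM Analysis Suite was used to express binding as 8-mer E-scores.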
As to ATCCCGGC, the binding signal came out at 0.173 ± 0.0398 E-score.
With CCTTGATC, the binding signal came out at 0.243 ± 0.0361 E-score.
Regarding ATTATACG, the binding signal is 0.302 ± 0.0645 E-score.
For the sequence ATACCGAA, the binding signal is 0.329 ± 0.0172 E-score.
For AACGGTGT, the binding signal stood at 0.253 ± 0.00261 E-score.
On to TCATCGGA, for which the binding signal stood at 0.176 ± 0.0293 E-score.
Turning to ATATTCTC, the binding signal was determined as 0.269 ± 0.0439 E-score.
With AGATACAC, the binding signal came out at 0.3801 ± 0.00099 E-score.
With GTATTCTA, the binding signal worked out at 0.191 ± 0.00249 E-score.
For ATACCCAT, the binding signal is 0.393 ± 0.00746 E-score.
For the sequence GGGTATCA, the binding signal came to 0.4971 ± 0.0012 E-score.
For ATACCACC, the binding signal was 0.403 ± 0.00615 E-score.
The value for ATCCACGA was 0.154 ± 0.0369 E-score; that for CCATATGC was 0.159 ± 0.0297 E-score.
As to ATGGTGTG, the binding signal was found to be 0.183 ± 0.0828 E-score.
Turning to AAATGATC, the binding signal amounted to 0.321 ± 0.107 E-score.
In the case of ATCGTCTC, the binding signal was determined as 0.304 ± 0.0389 E-score.
For CACACCTC, the binding signal came out at 0.267 ± 0.0486 E-score.
As to AGTGTCAA, the binding signal turned out to be 0.168 ± 0.0652 E-score.
On to GTGTCGCA, for which the binding signal was 0.173 ± 0.106 E-score.
As for GTACACCA, the binding signal came to 0.233 ± 0.039 E-score.
The result for ATCCGCTC reads 0.377 ± 0.0055 E-score; that for CCATGAGA, 0.242 ± 0.0275 E-score.
Regarding ATACCCAG, the binding signal came out at 0.382 E-score.
Consider CCTTGATA, for which the binding signal was 0.317 ± 0.0459 E-score.
CTCGGATA: the binding signal came out at 0.375 ± 0.00642 E-score.
For ATACCCAC, the binding signal worked out at 0.392 E-score.
As to ACGGATGA, the binding signal stood at 0.211 ± 0.0174 E-score.
As for GATATAGC, the binding signal was 0.368 ± 0.0388 E-score.
Turning to AATGAGCC, the binding signal was 0.158 ± 0.0559 E-score.
The result for CTGGTATC reads 0.45 ± 0.00737 E-score.
On to ATCGCTCG, for which the binding signal is 0.199 ± 0.0182 E-score.
Turning to AATACCTC, the binding signal amounted to 0.331 ± 0.0598 E-score.
With TATCTAAA, the binding signal came out at 0.301 ± 0.0245 E-score.
For ACGGTATG, the binding signal turned out to be 0.157 ± 0.0316 E-score.
Consider GGTGTAAA, for which the binding signal turned out to be 0.198 ± 0.028 E-score.
Turning to ACCTATCG, the binding signal is 0.236 ± 0.0191 E-score.
Consider ATATGACA, for which the binding signal was 0.2181 ± 0.00196 E-score.
Turning to ATATTATA, the binding signal came out at 0.333 ± 0.0863 E-score.
As for ACCATACC, the binding signal was found to be 0.154 ± 0.0389 E-score.
The value for TGATGCCA was 0.152 ± 0.025 E-score; that for GGACACGA was 0.176 ± 0.0225 E-score.
The result for ACGATCGT reads 0.154 ± 0.0131 E-score; that for GGCGGGTA, 0.228 ± 0.0067 E-score.
As to CCCGCGGA, the binding signal was found to be 0.205 ± 0.00383 E-score.
The result for CCCAAGCA reads 0.263 ± 0.00886 E-score.
The value for GGGATGAA was 0.191 ± 0.0459 E-score; that for CCGTGATC was 0.364 ± 0.0193 E-score.
With CCTGATCC, the binding signal was found to be 0.387 ± 0.0469 E-score.
The result for CGGATGCC reads 0.214 ± 0.0396 E-score; that for ATAGCTAT, 0.27 ± 0.0878 E-score; that for GTGTCCAA, 0.221 ± 0.057 E-score.
Consider ACGTATTG, for which the binding signal was found to be 0.211 ± 0.0377 E-score.
For the sequence AGATCGCG, the binding signal is 0.22 ± 0.0358 E-score.
For the sequence CGTGATCA, the binding signal was found to be 0.181 ± 0.00373 E-score.
Consider ATGTGAGA, for which the binding signal was determined as 0.165 ± 0.0625 E-score.
Consider AGAAGATC, for which the binding signal is 0.231 ± 0.077 E-score.
Turning to CGAGTATC, the binding signal was found to be 0.435 ± 0.0231 E-score.
ACCCTGAT: the binding signal was found to be 0.3 ± 0.0183 E-score.
Regarding ATCAACCC, the binding signal was determined as 0.3364 ± 0.0021 E-score.
For the sequence CCGATGCG, the binding signal is 0.215 ± 0.071 E-score.
With GCGGATTA, the binding signal is 0.318 ± 0.0316 E-score.
As to GACAATCC, the binding signal stood at 0.18 ± 0.0145 E-score.
With GCCTAATA, the binding signal is 0.167 ± 0.0373 E-score.
AATACCGG: the binding signal was 0.273 ± 0.0276 E-score.
As to ATCTTCAG, the binding signal amounted to 0.153 ± 0.0288 E-score.
For AACGGATT, the binding signal came to 0.204 ± 0.0564 E-score.
With ATCCAGGG, the binding signal came to 0.236 ± 0.0104 E-score.
As to ATCATACG, the binding signal amounted to 0.269 ± 0.0223 E-score.
Regarding GGATCGGA, the binding signal came out at 0.38 ± 0.0357 E-score.
As to ATCGTTTG, the binding signal turned out to be 0.196 ± 0.0542 E-score.
Turning to ATATCATC, the binding signal was found to be 0.46 ± 0.0219 E-score.
As for TACTACTA, the binding signal was 0.195 ± 0.0204 E-score.
Regarding ATCCAGCA, the binding signal is 0.198 ± 0.0454 E-score.
As for ACCCGGGT, the binding signal is 0.377 ± 0.0364 E-score.
Turning to ATCATCAC, the binding signal was determined as 0.228 ± 0.00571 E-score.
For TAGGGAGA, the binding signal came to 0.177 ± 0.0683 E-score.
For ATCTGAGA, the binding signal amounted to 0.292 ± 0.0452 E-score.
Regarding CCATCTAC, the binding signal is 0.161 ± 0.00787 E-score.
As for GGGTATAC, the binding signal worked out at 0.416 ± 0.0059 E-score.
As for GGATCCAC, the binding signal was determined as 0.317 ± 0.0719 E-score.
As for CACAATAC, the binding signal was found to be 0.31 ± 0.0105 E-score.
As to GATCCTCC, the binding signal is 0.381 ± 0.0158 E-score.
The value for GATCGGCA was 0.211 ± 0.0237 E-score; that for AACGTATC was 0.385 ± 0.067 E-score; that for ATCAGATA was 0.378 ± 0.0255 E-score.
Take GGAGACAC: the binding signal was 0.219 ± 0.0128 E-score.

(Values after paper PMC10668032, “Altered binding affinity of SIX1-Q177R correlates with enhanced WNT5A and WNT pathway effector expression in Wilms tumor”.)
